Results on 28 compounds are retold here after PubChem BioAssay (NCATS).

“And” between values parts separate entries of the source, which are not always exact repeats. Identical values can stand only once. Results filed as inconclusive are left out. The source made the active and inactive calls. The call rests on the fitted dose curve; in most records, active means well fitted curve in the direction sought with a large enough effect; inconclusive means small, poorly fitted or top-dose-only effect, or another doubt; inactive means no such curve, though single readings can be large; an effect the other way counts as inactive or inconclusive.

Assay [1] is described as follows: Primary fluorescence-based thiol-reactive (MSTI) qHTS assay for identification of artifact compounds. (AID 1845221). Further: nearly all actives have a fitted effect of over 65% in size. Further: potency means the concentration at half of the fitted maximal effect. A digest of the protocol: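 Thiol-reactive compounds detected by quenching of 4 uM MSTI fluorescence (525/598 nm) after 1 h room-temperature dark incubation in PBS pH 7.4, 2% DMSO. qHTS titration; percent inhibition Hill-fitted against Acetyl-MSTI/MSTI controls.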

Assay [2] has as its system Nanoluciferase (engineered Oplophorus gracilirostris luciferase). Nature of the assay: Primary Nanoluciferase (NLuc) qHTS assay for identification of artifact compounds. (AID 1845222). Further: potency means the concentration at half of the fitted maximal effect. The method, boiled down:
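Luminescence from secreted NLuc (filtered, 1:55-diluted S16 cell medium) read 5 min after Nano-Glo substrate; compounds preincubated 15 min, RT. Hill fits of inhibition normalized to DMSO and no-enzyme.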
(qHTS replaces the single test concentration by a dilution series.)

The nature of assay [3]: Primary redox qHTS assay for identification of artifact compounds. (AID 1845223). The method, boiled down:
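Redox-cycling detection via DTT (250 uM final) oxidation coupled to Amplex Red (25 uM)/HRP (250 mU/mL) in HBSS. 15 min preincubation plus 30 min after DTT, room temperature. Ex/Em 525/598 nm; 4-parameter Hill fit against DMSO and 10 uM DA3003.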

As to `CCCC1=CC2=C(CO1)C(=O)C(C)(OC(=O)c1c(C)cc(OC)cc1O)C(O)C2` (centres undefined), the Potency entry in assay [1], in assay [2] and in assay [3] was “inactive” in each case.

For `O=C(NN1CCCCC1)c1nn(-c2ccc(Cl)cc2Cl)c(-c2ccc(C#Cc3ccc(C(F)(F)F)cc3)s2)c1CNS(=O)(=O)N1CCCC1`, the Potency entry in assay [1], in assay [2] and in assay [3] was “inactive” in each case.

Turning to `COc1cc2c(cc1OC)CN(C(=O)[C@@H](NCc1ccncc1)C(C)(C)C)CC2`, the Potency entry in assay [1], in assay [2] and in assay [3] was “inactive” each time.

With `CN[C@@H]1[C@@H](O)[C@@H](O[C@@H]2[C@@H](O)[C@H](O[C@H]3O[C@H](CN)[C@@H](O)[C@H](O)[C@H]3O)[C@@H](N)C[C@H]2NC(=O)[C@@H](O)CN)OC[C@]1(C)O`, the Potency result in assay [1], in assay [2] and in assay [3] was “inactive” in each case.

Consider `CC(=O)OC1C=C(C(=O)O)C2(CO)CCC(C)C(C)(CCc3ccoc3)C2C1` (centres undefined), for which the Potency entry in assay [1], in assay [2] and in assay [3] was “inactive” throughout.

For the compound `C=C1CC[C@@H]2[C@](C)(CC[C@H](O)[C@@]2(C)CCC=C(C)C)[C@@H]1Cc1c[nH]c2ccccc12`, the Potency entry in assay [1], in assay [2] and in assay [3] was “inactive” in each case.

Regarding `CC(C)C1=CC2=CCC3[C@](C)(CCC[C@@]3(C)C(=O)O)C2CC1=O` (some centres undefined), the Potency result in assay [1], in assay [2] and in assay [3] was “inactive” throughout.

As to `CCOc1ccc(-c2ccc(Cn3c(CC(C)(C)C(=O)O)c(SC(C)(C)C)c4cc(OCc5ccc(C)cn5)ccc43)cc2)cn1`, the Potency result in assay [1], in assay [2] and in assay [3] was “inactive” in each case.

Regarding `CC(=O)NCCCCn1c2c(c3ccccc31)C(=O)NCC2`, the Potency result in assay [1], in assay [2] and in assay [3] was “inactive” throughout.

With `C=CCc1ccc(O[C@@H]2O[C@H](CO[C@@H]3O[C@H](CO)[C@@H](O)[C@H](O)[C@H]3O)[C@@H](O)[C@H](O)[C@H]2O)c(O)c1`, the Potency entry in assay [1], in assay [2] and in assay [3] was “inactive” in each case.

Turning to `COc1ccc([C@@H]2N[C@H](C(=O)O)Cc3c2[nH]c2ccccc32)cc1CN1CCN(c2ccccc2F)CC1`, the Potency entry in assay [1], in assay [2] and in assay [3] was “inactive” in each case.

Take `CC1CCC2(C)C(CC(O)C(O)C23CO3)C1(C)CCC1=CC(O)OC1=O` (centres undefined): the Potency entry in assay [1], in assay [2] and in assay [3] was “inactive” each time.

As to `Cn1c(=O)c2nc(/C=C/c3cccc(Cl)c3)n(C)c2n(C)c1=O`, the Potency result in assay [1], in assay [2] and in assay [3] was “inactive” in each case.

On to `N#Cc1ccnc(N2C(=O)CC[C@H]2C(=O)N(c2cncc(F)c2)[C@H](C(=O)NC2CC(F)(F)C2)c2ccccc2Cl)c1`, for which the Potency entry in assay [1], in assay [2] and in assay [3] was “inactive” throughout.

With `CCCCNC(=O)[C@@H]1Cc2ccccc2N1C(=O)[C@@H](N)CC`, the Potency result in assay [1], in assay [2] and in assay [3] was “inactive” each time.

For `COc1c(C)c(C(=O)c2ccc(N)c(C(=O)O)c2)n2ccccc12`, the Potency in assay [1] was 4.74 µM (active) and 5.32 µM (active); in assay [2] it was 9.53 µM (active). Further, in assay [3], the Potency result is “inactive”.

For `CC1=C2C(=O)O[C@@H](c3ccoc3)[C@]2(C)CCC1`, the Potency entry in assay [1], in assay [2] and in assay [3] was “inactive” in each case.

Consider `COc1cc(N2CCC(O)CC2)ccc1Nc1cc(Nc2ccccc2S(=O)(=O)C(C)C)c2cc[nH]c2n1`, for which the Potency in assay [1] is 927 nM (active). In addition, the Potency entry in assay [2] and in assay [3] was “inactive” throughout.

For `O=C(O)Cc1nn(Cc2nc3cc(C(F)(F)F)ccc3s2)c(=O)c2nccnc12`, the Potency entry in assay [1], in assay [2] and in assay [3] was “inactive” in each case.

Take `CC12CCC3c4ccc(O)cc4CCC3C1CCC2OC1OC(C(=O)O)C(O)C(O)C1O` (centres undefined): the Potency result in assay [1], in assay [2] and in assay [3] was “inactive” each time.

Take `CC(/C=C/C1(O)C2(C)COC1(C)CC(=O)C2)O[C@@H]1O[C@H](CO)[C@@H](O)[C@H](O)[C@H]1O` (some centres undefined): in assay [1], the Potency is 10300 nM (active). Besides, the Potency entry in assay [2] and in assay [3] was “inactive” throughout.

On to `C[C@@H]1CC[C@]2(C(=O)O)CC[C@]3(C(=O)O)C(=CCC4[C@@]5(C)CC[C@H](O[C@@H]6O[C@@H](C)[C@H](O[C@@H]7O[C@H](CO)[C@@H](O)[C@H](O)[C@H]7O)[C@@H](O)[C@H]6O)C(C)(C)C5CC[C@]43C)C2[C@H]1C` (some centres undefined), for which the Potency entry in assay [1], in assay [2] and in assay [3] was “inactive” each time.

On to `CC(C)(O)C1CC=C(C(=O)OCC2OC(Oc3c(O)cc(C(=O)O)cc3O)C(O)C(O)C2O)CC1` (centres undefined), for which, in assay [1], the Potency is 822 nM (active). The Potency entry in assay [2] and in assay [3] was “inactive” each time.

As to `NS(=O)(=O)NCCNc1nonc1C(=Nc1ccc(F)c(Br)c1)NO`, the Potency result in assay [1], in assay [2] and in assay [3] was “inactive” in each case.

For `CC1=CC2(O)/C=C/C(C)(O)CC(O)/C=C/C(=O)OC23C(=O)NC(CC(C)C)C3C1C` (centres undefined), the Potency entry in assay [1], in assay [2] and in assay [3] was “inactive” in each case.

Consider `Oc1ccc([C@H]2COc3cc(O)ccc3C2)cc1`, for which the Potency entry in assay [1], in assay [2] and in assay [3] was “inactive” in each case.

On to `C[C@H](NCc1ccc(OCc2ccccc2F)cc1)C(N)=O`, for which the Potency result in assay [1], in assay [2] and in assay [3] was “inactive” each time.

Take `C[C@@H]1CC[C@H]2C(C)(C)[C@H](O)[C@H](O)C[C@]2(C)[C@@]12Cc1c(O)cc3c(c1O2)CNC3=O`: the Potency result in assay [1], in assay [2] and in assay [3] was “inactive” throughout.
